Assay outcomes from PubChem BioAssay.
Hits are enriched below; roughly 7.5% of the tested compounds scored in any of these assays.
NPC1 promoter act: activates the NPC1 promoter; Huh7 NPC1 promoter luciferase reporter, 24 h; Potency, µM (top dose mostly 9.22 µM), usual class: activators; hit rate 2.4% among 320,000; AID 485313; also: nearly all actives have a fitted effect of over 60% in size
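Quantitative HTS used a cell-based reporter: Huh7 cells stably bearing the NPC1 promoter upstream of luciferase were treated with compounds for 24 h, and promoter activation was read as luminescence.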
FLuc counter: counter-screen for miR-21 project: firefly luciferase inhibitors or activators; purified FLuc, Km substrates, luminescence inhibition; Potency, µM (series often up to 57.5 µM), usual class: inhibitors; hit rate 6.9% among 360,000; also: nearly all actives have a fitted effect of over 55% in size
Target sequence (P08659 whole entry, looked up): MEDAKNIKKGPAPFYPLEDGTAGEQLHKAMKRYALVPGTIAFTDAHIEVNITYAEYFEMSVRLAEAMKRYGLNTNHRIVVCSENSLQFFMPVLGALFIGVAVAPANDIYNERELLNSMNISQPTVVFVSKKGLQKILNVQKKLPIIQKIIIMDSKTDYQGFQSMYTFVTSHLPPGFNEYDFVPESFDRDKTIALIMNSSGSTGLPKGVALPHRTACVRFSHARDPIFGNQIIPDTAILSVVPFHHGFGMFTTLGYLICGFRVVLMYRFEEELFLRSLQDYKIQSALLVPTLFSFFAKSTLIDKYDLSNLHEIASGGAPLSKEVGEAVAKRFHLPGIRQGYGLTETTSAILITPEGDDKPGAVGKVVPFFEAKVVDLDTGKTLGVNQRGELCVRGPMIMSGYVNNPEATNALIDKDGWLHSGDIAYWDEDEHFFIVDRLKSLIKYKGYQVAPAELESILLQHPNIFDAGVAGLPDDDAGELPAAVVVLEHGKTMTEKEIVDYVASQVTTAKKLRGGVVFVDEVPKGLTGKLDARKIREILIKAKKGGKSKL
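Purified P. pyralis luciferase, 10 nM final, with Km-level 10 uM D-luciferin and 10 uM ATP in 50 mM Tris acetate pH 7.5, 10 mM Mg acetate, 0.01% Tween-20, 0.05% BSA; 6-point qHTS titration about 60 µM downward; luminescence read.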
ELG1 genotoxic: induces genotoxicity in HEK293T cells with luciferase-tagged ELG1. HEK293T ELG1-luciferase reporter, luminescence, 16 h. hit rate 1.3% among 330,000. Potency, µM (top dose mostly 46 µM), most hits filed as activators; also: nearly all actives have a fitted effect of over 60% in size
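Quantitative HTS format in 1536-well plates. HEK293T ELG1-luciferase reporter cells receive test compound and are incubated 16 hr at 37 °C, 5% CO2; ONE-Glo added, 30 min room temperature, then luminescence read.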
SMN2 splice up: SMN2 splice variant enhancement; AID 1458; Potency, µM (titrated, usually from 46.1 µM), most hits filed as activators; HEK293 SMN2-luciferase splicing reporter, luminescence, 30-36 h; hit rate 2.8% among 210,000; also: nearly all actives have a fitted effect of over 55% in size
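HEK293 cells carry an SMN2 minigene-luciferase reporter in which exon 7 inclusion puts luciferase in frame. Cells were seeded at 2000 cells/well, attached for 10-12 hours, then exposed to compounds for 30-36 hours at 37C before ONE-Glo luminescence.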
Rab9 promoter act: activators of Rab9 promoter; Huh7 Rab9 promoter-luciferase reporter, luminescence, 24 h; Potency, µM (titrated, usually from 9.22 µM), usual class: activators; hit rate 2.8% among 320,000; also: nearly all actives have a fitted effect of over 60% in size
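Huh7 cells stably carrying a Rab9 promoter-luciferase reporter, 1500 cells per well in OP-MEM I with 10% FBS, treated with compound 24 hours at 37C. Luciferase activity read by luminescence after 10 minutes with Amplite reagent.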
Each line names hits and unclear results; the compound was inactive in the other large screens. Calls follow the shape of the dose curve; as a rule, active = well fitted curve in the direction sought with a large enough effect; inconclusive = small, poorly fitted or top-dose-only effect, or another doubt; inactive = no such curve, though single readings can be large; an effect the other way counts as inactive or inconclusive.

C=CCN(CC=C)c1cnn(-c2nc3ccccc3[nH]2)c(=O)c1Cl	NPC1 promoter act 2µM, FLuc counter 6µM, ELG1 genotoxic inconclusive, Rab9 promoter act 0.71µM (no result: SMN2 splice up)
COc1cc(-c2nnc(SCc3c(F)cccc3Cl)o2)cc(OC)c1OC	none
CCN=c1scc(-c2ccco2)n1/N=C/c1ccc(OC)c(O)c1	FLuc counter 5.36µM, SMN2 splice up inconclusive (no result: NPC1 promoter act, ELG1 genotoxic, Rab9 promoter act)
Cc1ccc2nc(SCC(=O)Nc3ccc4c(c3)OCCO4)[nH]c2c1	FLuc counter 15µM
Nc1nnc(/C=C/c2ccccc2)s1	NPC1 promoter act inconclusive, FLuc counter 23.9µM, ELG1 genotoxic inconclusive, Rab9 promoter act inconclusive (no result: SMN2 splice up)
Cc1cc(NC(=O)c2c(Cl)cccc2Cl)no1	none
CCC(C)NC(=O)CN(c1cc(Cl)ccc1OC)S(C)(=O)=O (configuration not stated)	none
COc1ccccc1NC(=O)C(=O)c1cn(CC(=O)N2CCOCC2)c2ccccc12	NPC1 promoter act inconclusive, FLuc counter 4.8µM, ELG1 genotoxic inconclusive, Rab9 promoter act inconclusive (no result: SMN2 splice up)
Cc1nc2c(sc3nc4c(cc32)COC(C)(C)C4)c(=O)n1CC(=O)NCc1ccco1	FLuc counter 8.5µM, ELG1 genotoxic inconclusive, SMN2 splice up 13µM, Rab9 promoter act inconclusive
[O-]/[N+](=C/c1ccc(F)cc1)c1ccccc1	FLuc counter inconclusive
O=C(CSc1nnc(SCc2cccc3ccccc23)s1)c1ccc2c(c1)OCO2	FLuc counter inconclusive
COC(=O)c1ccc(NC(=O)c2cccc(NC(=O)c3ccco3)c2)cc1	none (no result: SMN2 splice up)
CSc1ccc(CCNC(=O)c2ccc3c(c2)nc2n3CCCCC2)cc1	FLuc counter 23.9µM (no result: NPC1 promoter act, ELG1 genotoxic, SMN2 splice up, Rab9 promoter act)
CC1=Nc2ccccc2/C1=C/c1c(N)n2c(S(=O)(=O)C(C)C)nsc2nc1=O	FLuc counter 23.9µM
Cc1cc(-c2ccc(Cl)cc2)oc(=O)c1NC(=O)c1ccccc1	none
Cc1cccc(Nc2cc(C)c3c(O)cccc3n2)c1C	FLuc counter 16.9µM
CCc1nc(SCC(=O)c2cccs2)c2oc3ccccc3c2n1	FLuc counter 11µM
CCOC(=O)c1ccc(NCc2nc3ccccc3n2C)cc1	NPC1 promoter act 3.2µM, FLuc counter inconclusive, Rab9 promoter act 3.2µM (no result: SMN2 splice up)
O=C(Nc1ccc(Cl)cn1)c1ccc(COc2ccccc2Br)o1	FLuc counter inconclusive, SMN2 splice up 13µM, Rab9 promoter act inconclusive
Cc1ccc(-n2nnnc2SCC(=O)NC(=O)Nc2ccc3c(c2)OCCO3)cc1	FLuc counter 21µM, Rab9 promoter act inconclusive
CCN(CC)c1ccc(N=Nc2ncn[nH]2)cc1	NPC1 promoter act 2.82µM, FLuc counter 12µM, ELG1 genotoxic inconclusive, SMN2 splice up 12.6µM, Rab9 promoter act 2.82µM
Cc1oc(-c2ccc3c(c2)OCCO3)cc1C(=O)NC(Cc1ccccc1)C(=O)O (configuration not stated)	FLuc counter 15µM (no result: SMN2 splice up)
Nc1sc2c(c1C(=O)NC1CCS(=O)(=O)C1)CCCC2 (configuration not stated)	none
O=C1CCC(=O)O1	none
O=C(Cn1sc2ccccc2c1=O)NC12CC3CC(CC(C3)C1)C2	FLuc counter 7.6µM
COc1ccc(-c2nc3sc(CCNC(=O)c4ccc(C(C)(C)C)cc4)c(C)n3n2)cc1	FLuc counter 4.8µM (no result: NPC1 promoter act, ELG1 genotoxic, SMN2 splice up, Rab9 promoter act)
CC1=NN(c2ccccc2)C(=O)/C1=C\c1cc(C)n(-c2ccccc2)c1C	FLuc counter 0.536µM, ELG1 genotoxic inconclusive
O=C(Nc1ccccn1)c1ccc(COc2ccccc2Cl)o1	FLuc counter 17µM, ELG1 genotoxic inconclusive
COc1ccc2nc(N3CCCC(C(=O)NCCc4ccc(OC)c(OC)c4)C3)sc2c1 (configuration not stated)	NPC1 promoter act 2.82µM, FLuc counter 8.49µM, Rab9 promoter act 2.82µM (no result: SMN2 splice up)
COc1cccc(NC(=O)Nc2nc(SC)ns2)c1	NPC1 promoter act 2.8µM, FLuc counter 6.7µM, ELG1 genotoxic inconclusive, Rab9 promoter act 1.4µM (no result: SMN2 splice up)
Cc1nn(C)c(C)c1/C=N/NC(=O)c1csc2ccccc12	FLuc counter 17µM
O=C(C/C=N/OCc1c(Cl)cccc1Cl)c1ccccc1	FLuc counter inconclusive
Cc1ccc(S(=O)(=O)N(Cc2ccccc2)c2ccccc2C(=O)N2CCCCC2)cc1	none (no result: SMN2 splice up)
COc1ccc(S(=O)(=O)c2cn(C)c3cc(N4CCCC4)c(F)cc3c2=O)cc1	none (no result: NPC1 promoter act, ELG1 genotoxic, SMN2 splice up, Rab9 promoter act)
Cc1cc(OCC(=O)Nc2ccc(S(=O)(=O)N3CCN(C)CC3)cc2)ccc1Cl	none
Cc1cccc(C(=O)NCCc2ccccc2)c1	NPC1 promoter act 1.41µM, FLuc counter 10.7µM, ELG1 genotoxic 4.61µM, Rab9 promoter act 1.26µM (no result: SMN2 splice up)
Cc1noc(C)c1CSCC(=O)Nc1cc(C(F)(F)F)ccc1N1CCCCC1	none (no result: SMN2 splice up)
COc1ccccc1N1CCN(C2=Nc3cccc4cccc2c34)CC1	NPC1 promoter act inconclusive, FLuc counter 3.38µM, Rab9 promoter act inconclusive (no result: SMN2 splice up)
CCOC(=O)c1ccc(NC(=S)N(CCN(C)C)Cc2cccs2)cc1	SMN2 splice up 3.5µM
Cc1ccc(S(=O)(=O)N2CCC(C(=O)N3CCc4ccccc43)CC2)cc1	none (no result: SMN2 splice up)
COc1ccc(C2C3C(C)=NN=C3CC(C)(O)C2C(C)=O)cc1 (configuration not stated)	none
Cc1cccc(C)c1N1CCN(C(=O)Nc2ccc3c(c2)OCCO3)CC1	NPC1 promoter act inconclusive, FLuc counter 9.53µM, Rab9 promoter act inconclusive
O=C(c1cc(C2CC2)nn1-c1ccccc1)N1CCN(c2ncc(C(F)(F)F)cc2Cl)CC1	none (no result: SMN2 splice up)
COc1cc(/C=C2\SC(=S)N(NS(=O)(=O)c3ccccc3)C2=O)ccc1O	FLuc counter inconclusive (no result: SMN2 splice up)
O=C(NCc1ccccc1)c1ccc2c(c1)C(=O)N(Cc1ccncc1)C2=O	none
O=C(Nc1nc(-c2ccc(-c3ccccc3)cc2)cs1)C1=COCCO1	FLuc counter inconclusive
CC1=CC(=C2N=C(c3ccccc3)OC2=O)C=C(C)O1	NPC1 promoter act inconclusive, FLuc counter inconclusive, Rab9 promoter act inconclusive
Brc1ccc(/C=N/Nc2ncnc3c2cnn3Cc2ccccc2)cc1	none
Fc1ccc(OCc2nc(-c3ccc(Br)o3)no2)c(F)c1	FLuc counter 17µM
Cc1nc(-c2coc3c(O)c(O)ccc3c2=O)cs1	SMN2 splice up 22.4µM (no result: NPC1 promoter act, FLuc counter, ELG1 genotoxic, Rab9 promoter act)
Cc1ccc2c(NC(=S)NC(=O)c3ccccc3)cccc2n1	none (no result: SMN2 splice up)
COc1ccc(OCC(=O)OCC(=O)NC2CCCCC2C)cc1 (configuration not stated)	none (no result: SMN2 splice up)
Cc1ccc(CC2CC(=O)N(c3ncccn3)C2=O)cc1 (configuration not stated)	none (no result: SMN2 splice up)
Cc1ccc(S(=O)(=O)N2CCOCC2)cc1C(=O)Nc1ccc(N2CCCCCC2)cc1	FLuc counter inconclusive (no result: SMN2 splice up)
CCOC(=O)C1CCN(C(=O)CCc2nnc3ccc(NCCCN4CCCC4=O)nn23)CC1	none (no result: SMN2 splice up)
CCC(=O)Oc1ccc(C(=O)Nc2cccc(C(=O)NCC(C)C)c2)cc1	FLuc counter 13µM (no result: SMN2 splice up)
COc1ccccc1C(=O)NCCOc1ccc(C(C)(C)C)cc1	none (no result: SMN2 splice up)
Cc1ccc(NC(=O)N2CCN(Cc3ccc4c(c3)OCO4)CC2)cc1	none
